TDP1 inh: blocks human tyrosyl-DNA phosphodiesterase 1. recombinant TDP1, AlphaScreen DNA substrate cleavage. Potency, µM (doses to about 130 µM), most hits filed as inhibitors. Q9NUW8. 350,000 compounds, 0.28% hits; further: nearly all actives have a fitted effect of over 40% in size
Target sequence (Q9NUW8 whole entry, looked up): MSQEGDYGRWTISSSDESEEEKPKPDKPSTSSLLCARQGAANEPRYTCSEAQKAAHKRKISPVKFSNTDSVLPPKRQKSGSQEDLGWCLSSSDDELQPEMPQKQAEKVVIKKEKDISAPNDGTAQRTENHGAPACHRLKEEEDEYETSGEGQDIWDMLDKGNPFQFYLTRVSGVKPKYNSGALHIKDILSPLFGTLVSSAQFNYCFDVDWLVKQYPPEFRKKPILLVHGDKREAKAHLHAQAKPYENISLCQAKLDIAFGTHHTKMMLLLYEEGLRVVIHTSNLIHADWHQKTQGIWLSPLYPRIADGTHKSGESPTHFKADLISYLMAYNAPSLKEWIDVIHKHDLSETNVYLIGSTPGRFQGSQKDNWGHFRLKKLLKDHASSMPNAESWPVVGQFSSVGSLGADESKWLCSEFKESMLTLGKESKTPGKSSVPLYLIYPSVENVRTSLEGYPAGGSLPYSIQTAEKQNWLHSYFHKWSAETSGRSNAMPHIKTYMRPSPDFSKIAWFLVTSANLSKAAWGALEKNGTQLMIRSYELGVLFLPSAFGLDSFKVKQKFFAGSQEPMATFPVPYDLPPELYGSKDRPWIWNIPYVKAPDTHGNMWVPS
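Recombinant E. coli-expressed Tdp1 (1 nM) preincubated with compound 15 min at RT, then 5'-biotin/3'-phosphotyrosine-FITC DNA substrate (15 nM) added for 5 min. AlphaScreen beads (10 ug/ml) added, 10 min RT; tyrosine-FITC cleavage read as signal loss.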
TDP1 cell noCPT: qHTS for Inhibitors of human tyrosyl-DNA phosphodiesterase 1 (TDP1): qHTS in cells in absence of CPT; DT40 Tdp1-/- hTDP1 cells, no CPT, ATP luminescence, 48 h; Potency, µM (series often up to 46.2 µM), hits mostly inhibitors; 420,000 compounds, 15% hits; AID 686978, 2013; further: nearly all actives have a fitted effect of over 55% in size
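Compound effects on proliferation are scored in DT40 Tdp1-/-;hTDP1 cells in the absence of CPT. ATP levels (CellTiter-Glo luminescence) are recorded after a ≥48 hr, 37 °C incubation.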
TGFb SMAD3 inh: inhibitors of TGF-b signaling. 410,000 compounds, 1.2% hits. Potency, µM (titrated, usually from 46.1 µM), hits mostly inhibitors. AID 588855. HepG2 CAGA-GFP TGF-b/SMAD3 reporter, GFP fluorescence, 18 h; TGF-beta stimulated, 500 pg/mL final; further: nearly all actives have a fitted effect of over 65% in size
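Cell-based qHTS in HEPG2 carrying a CAGA-GFP Smad reporter; compounds added before 500 pg/mL final TGF-beta, 18 h incubation at 37 degrees C, GFP fluorescence quantified per cell by imaging cytometry.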
IL-1B inflam inh: inhibitors of inflammasome signaling (IL-1 beta secretion); THP-1 LPS/ATP IL-1B secretion, AlphaLISA, 16 h; stronger effect = lower value; activity change, % at 57.5 µM; 360,000 compounds, 4.7% hits; in the data active means activity change below about -50%; inconclusive means mostly about -30% to -49%
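THP-1 cells pretreated 1 hr with compounds (up to 57.5 uM final), then stimulated with LPS (250 ng/mL final) plus ATP (1.25 mM final); secreted IL-1B measured by AlphaLISA after 16 hr, decreased signal indicating inhibition.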
HepG2 tox: HepG2 cytotoxicity, counter-screen for TGF-b inhibitors | 410,000 compounds, 0.76% hits | Potency, µM (titrated, usually from 46.1 µM), usual class: cytotoxic | HepG2 CAGA-GFP viability, ATP luminescence, 18 h
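CellTiter-Glo luminescence gave cytotoxicity after 18 hours at 37 degrees C. The cells were HepG2 CAGA-GFP in 1% FBS DMEM, stimulated with 500 pg/mL TGF-beta after compound addition. %Activity was normalised to no-cell wells (complete cell-killing) and DMSO (no toxicity), and curves were fitted and classified.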
DT40 TDP1 CPT: growth inhibition of DT40 Tdp1-/-;hTDP1 cells with camptothecin (screen for TDP1 inhibitors) | chicken DT40 Tdp1-/-;hTDP1 cells + 20 nM CPT, ATP luminescence, 48 h | Potency, µM (highest dose often 46.2 µM), actives largely listed as inhibitors | AID 686979 | 420,000 compounds, 12% hits; further: nearly all actives have a fitted effect of over 55% in size
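Chicken DT40 Tdp1-/- cells complemented with human TDP1, 400 cells/well, exposed to compounds plus 20 nM camptothecin for at least 48 h at 37 C; viability read as ATP content by CellTiter-Glo luminescence.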
Of the large screens only hits and unclear results are named; the others gave an inactive call. Hits are enriched below; roughly 18% of the tested compounds scored in any of these assays. Unless noted, the call rests on the fitted dose curve; in most records, active means well fitted curve in the direction sought with a large enough effect; inconclusive means small, poorly fitted or top-dose-only effect, or another doubt; inactive means no such curve, though single readings can be large; an effect the other way counts as inactive or inconclusive.

CC1=CC(=O)OC2CC3OC4C[C@@H](C)C5OC6CC7O[C@]8(C)C/C=C\C9OC%10CC%11OC(CC(C)CO)CC(O)[C@]%11(C)OC%10CC9OC8C[C@]7(C)O[C@]6(C)CCC5OC4C[C@]3(C)OC12 (stereo partly specified)	TDP1 cell noCPT 20.6µM, DT40 TDP1 CPT 18.4µM
Cc1ccc(Cl)c(O)c1	none (no result: TGFb SMAD3 inh, IL-1B inflam inh, HepG2 tox)
CC(C)(C)n1nnnc1C(C1CC1)N1CCC2(CC1)C(=O)NCN2c1ccccc1 (stereo unspecified)	TDP1 cell noCPT 16µM, TGFb SMAD3 inh inconclusive, DT40 TDP1 CPT inconclusive (no result: TDP1 inh)
Cc1nc2ccccn2c1C(=O)N=Nc1c(O)n(CCC(C)C)c2ccccc12	TDP1 cell noCPT 7.3µM, DT40 TDP1 CPT 7.3µM
Cc1cccc(C)c1-n1nnnc1C(c1ccnc2ccccc12)N1CCC2(CC1)C(=O)NCN2c1ccccc1 (stereo unspecified)	TDP1 cell noCPT 15µM, TGFb SMAD3 inh inconclusive, IL-1B inflam inh inconclusive, DT40 TDP1 CPT 23µM (no result: TDP1 inh)
C=CCN1CCCC1CNC(=O)c1cc2[nH]nnc2cc1OC (stereo unspecified)	TDP1 cell noCPT inconclusive (no result: TDP1 inh)
O=C(O)[C@@H]1CSC(c2cccnc2)N1 (stereo partly specified)	none (no result: TGFb SMAD3 inh, IL-1B inflam inh, HepG2 tox)
CC(C)(O)[C@H]1O[C@@H]2CC[C@]3(C)[C@@]4(C)c5[nH]c6ccccc6c5C[C@@H]4CC[C@]3(O)C2=CC1=O	TDP1 cell noCPT inconclusive, DT40 TDP1 CPT inconclusive (no result: TGFb SMAD3 inh, IL-1B inflam inh, HepG2 tox)
Cc1cc(C(=O)N=Nc2c(O)n(C)c3ccccc23)c(C)o1	TDP1 cell noCPT inconclusive
COc1ccc(Nc2cc(C)c3cc(NC(=O)c4ccccc4Cl)ccc3n2)cc1	TDP1 cell noCPT 9.2µM, DT40 TDP1 CPT 20.6µM (no result: IL-1B inflam inh)
CN(C)c1ccc(N)cc1	none (no result: TDP1 cell noCPT, TGFb SMAD3 inh, IL-1B inflam inh, HepG2 tox, DT40 TDP1 CPT)
O=C(COc1ccc(S(=O)(=O)N2CCCCC2)cc1)N1CCN(Cc2ccccc2)CC1	TDP1 cell noCPT inconclusive, TGFb SMAD3 inh inconclusive, DT40 TDP1 CPT inconclusive
Cc1ccsc1CNCCc1ccccc1F	none
CN(C)c1ccc(N=O)cc1	TDP1 cell noCPT 5.01µM, TGFb SMAD3 inh 5.01µM, DT40 TDP1 CPT 0.562µM (no result: IL-1B inflam inh)
O=C(Cn1c(=O)oc2cc(S(=O)(=O)NCc3ccccc3)ccc21)NCc1ccccc1Cl	TDP1 cell noCPT 9.2µM, TGFb SMAD3 inh inconclusive, DT40 TDP1 CPT 7.31µM (no result: IL-1B inflam inh)
C[C@H](CO)N1C[C@H](C)[C@@H](CN(C)C(=O)c2ccc3c(c2)OCO3)Oc2cc(/C=C/c3ccccc3)ccc2S1(=O)=O	TDP1 cell noCPT 8.2µM, IL-1B inflam inh inconclusive, DT40 TDP1 CPT 21µM (no result: TDP1 inh)
COc1cccc(CN(C)C[C@@H]2OCc3ccccc3-c3c(n(C)c4ccccc34)C(=O)N([C@@H](C)CO)C[C@H]2C)c1	TDP1 cell noCPT inconclusive, TGFb SMAD3 inh inconclusive, HepG2 tox 20µM (no result: TDP1 inh)
COc1ccc(OC(=O)N(C)C[C@@H]2OCc3ccccc3-c3c(n(C)c4ccccc34)C(=O)N([C@H](C)CO)C[C@@H]2C)cc1	TDP1 cell noCPT 23.1µM, TGFb SMAD3 inh inconclusive (no result: TDP1 inh)
Clc1ccc(N2CC3CCC(C2)N3)nn1	none (no result: TDP1 cell noCPT, TGFb SMAD3 inh, IL-1B inflam inh, HepG2 tox, DT40 TDP1 CPT)
CCOC(=O)Cn1cc(/C=N/NC(=O)CC#N)c2ccccc21	TGFb SMAD3 inh inconclusive, IL-1B inflam inh -54.7

Assay outcomes from PubChem BioAssay.
